Paper PMC4336329 (PLoS ONE, 2015)
Hit rate of the full screen: of about 310,000 compounds, about 14,000 (4.5%) showed an effect of 50% or more. The effect is printed as a negative number. The sample holds strong results, similar compounds and a random draw of the others, so the mix is not that of the screen.

Molecular target: human ether-à-go-go-related gene (hERG) potassium channel (human, UniProt Q12809)
Assay: primary screen, population patch clamp on CHO cells stably expressing hERG; higher = less effect of the substance
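Note: peak tail current of the secondary pulse compared with the same well before compound.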

Chain of human ether-à-go-go-related gene (hERG) potassium channel (Q12809 whole entry, looked up): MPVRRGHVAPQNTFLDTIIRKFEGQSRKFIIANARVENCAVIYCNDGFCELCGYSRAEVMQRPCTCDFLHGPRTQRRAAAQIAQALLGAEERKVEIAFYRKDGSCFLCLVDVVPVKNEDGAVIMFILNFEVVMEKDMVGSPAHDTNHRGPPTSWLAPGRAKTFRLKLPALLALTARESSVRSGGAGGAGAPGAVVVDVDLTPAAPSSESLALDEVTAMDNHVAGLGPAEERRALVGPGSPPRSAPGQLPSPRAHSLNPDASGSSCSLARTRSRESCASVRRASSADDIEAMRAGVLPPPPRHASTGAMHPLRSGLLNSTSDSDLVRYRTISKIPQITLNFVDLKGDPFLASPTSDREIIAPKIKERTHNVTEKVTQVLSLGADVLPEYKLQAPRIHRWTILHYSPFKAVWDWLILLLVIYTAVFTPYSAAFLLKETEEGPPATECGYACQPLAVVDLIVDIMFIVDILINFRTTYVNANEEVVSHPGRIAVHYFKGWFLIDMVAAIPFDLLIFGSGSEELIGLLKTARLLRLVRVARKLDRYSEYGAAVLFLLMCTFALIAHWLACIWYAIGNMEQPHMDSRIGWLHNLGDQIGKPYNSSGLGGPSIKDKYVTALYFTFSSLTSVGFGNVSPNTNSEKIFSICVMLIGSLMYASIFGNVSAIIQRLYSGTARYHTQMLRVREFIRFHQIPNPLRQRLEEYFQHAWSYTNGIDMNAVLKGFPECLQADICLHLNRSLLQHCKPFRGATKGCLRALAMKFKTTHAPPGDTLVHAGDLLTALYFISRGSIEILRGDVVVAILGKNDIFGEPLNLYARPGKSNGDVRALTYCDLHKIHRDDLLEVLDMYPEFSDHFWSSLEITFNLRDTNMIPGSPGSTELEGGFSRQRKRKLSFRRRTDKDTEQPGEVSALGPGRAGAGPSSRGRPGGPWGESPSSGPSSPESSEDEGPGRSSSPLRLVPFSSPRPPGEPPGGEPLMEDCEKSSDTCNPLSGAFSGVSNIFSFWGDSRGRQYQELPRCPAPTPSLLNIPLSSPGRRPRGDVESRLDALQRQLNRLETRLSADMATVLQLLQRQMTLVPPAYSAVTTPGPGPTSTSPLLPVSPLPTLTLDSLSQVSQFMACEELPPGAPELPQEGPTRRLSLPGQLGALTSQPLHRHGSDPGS

| Compound | hERG current change (%, negative = inhibition) at 10uM [%] |
| --- | --- |
| CCCn1c(=N)c(S(=O)(=O)c2ccc(F)cc2)cc2c(=O)n3cccc(C)c3nc21 | -4.16 |
| COc1cc(CNC2CCCC2)c(Br)cc1OCc1ccccc1.Cl | -72.1 |
| CCCOc1ccc(-c2nnn(CC(=O)N3CCCCC3)n2)cc1 | 12.9 |
| O=C(c1ccc2c(c1)N(Cc1ccccc1)CCS2)N1CCCCC1 | -32.9 |
| CCOP(=O)(OCC)/C(C#N)=C/c1ccc(Br)cc1 | -13.5 |
| CCN(CC(=O)Nc1ccccc1OC)C(=O)C1CCCC1 | 0.547 |
| CCOC(=O)C1(CCc2ccccc2)CCN(C(=O)C2=C(C)OCCO2)CC1 | -15.2 |
| Cc1nonc1NC(=O)CSc1nc(CCC2CCCC2)nc2ccccc12 | 3.64 |
| Cc1ccc(C(=O)N/C(=C/c2ccco2)C(=O)O)cc1 | -3.15 |
| COC(=O)COc1ccc2c(=O)c(-c3ccccc3OC)coc2c1 | 10.2 |
| COc1ccc(CCn2c(=S)[nH]c3ccc(N4CCOCC4)cc3c2=O)cc1OC | 10.2 |
| COc1ccc(Nc2nc(N3CCN(S(C)(=O)=O)CC3)nc3ccccc23)c(OC)c1 | -22.7 |
| S=C(NCCc1ccccc1)N1CCCCC1 | 14.4 |
| C/C(=N/NC(=O)c1ccc(Br)o1)C(C)C | -1.43 |
| CCCN(Cc1cc2ccccc2[nH]c1=O)C(=O)c1cccc([N+](=O)[O-])c1 | -16.8 |
| CCOc1ccc(C(=O)NC(C(=O)NCCc2ccc(OC(F)F)cc2)C(C)C)cc1 (stereo not drawn) | -62.6 |
| NS(=O)(=O)c1ccc(CCNC(=O)CCS(=O)(=O)c2ccc(Br)cc2)cc1 | 19.2 |
| N#Cc1ccsc1NC(=O)CN1CCCCC1 | -5.6 |
| Cc1c(C(O)CN2CCN(Cc3ccc4c(c3)OCO4)CC2)c2ccccc2n1C (stereo not drawn) | -75.6 |
| Cc1cc(C(c2nnnn2Cc2ccccc2)N2CCOCC2)c(C)n1-c1ccc2c(c1)OCO2 (stereo not drawn) | -32.1 |
| NC(=O)CCC(=O)N1CCCC(C(=O)c2ccc3c4c(cccc24)CC3)C1 (stereo not drawn) | 2.05 |
| COc1ccccc1NC(=O)N1CCN(c2cccc(C(F)(F)F)c2)CC1 | -76.6 |
| CC(=O)Nc1ccc(C(=O)CSc2ncn(-c3ccccc3)n2)cc1 | 5.72 |
| O=C(Nc1ccccc1N1CCCC1)c1ccco1 | 6.36 |
